Measured values: PubChem BioAssay (EPA / NIEHS)
Some structures have more than one record in an assay (separate samples or runs), and their calls can disagree. Activity calls are given as the source filed them. Rule for the calls: active = hit-call score of the fitted dose curve at least 0.9, where 1 is the maximum; inconclusive = response in the unintended direction; inactive = score below 0.9.

target: Peroxisome proliferator-activated receptor gamma (Homo sapiens) (UniProt P37231); assay: OT_PPARg_PPARgSRC1_1440: Odyssey Thera (OT) 24-hour Protein-Complementation Assay for Peroxisome Proliferator-activated Receptor Gamma/ SRC-1 Co-activator (AID 2283388);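 note: nuclear to cytoplasmic ratio of reconstituted Venus YFP fluorescence in fixed imaged cells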
Sequence (P37231 whole entry, looked up, the tested form may be a part): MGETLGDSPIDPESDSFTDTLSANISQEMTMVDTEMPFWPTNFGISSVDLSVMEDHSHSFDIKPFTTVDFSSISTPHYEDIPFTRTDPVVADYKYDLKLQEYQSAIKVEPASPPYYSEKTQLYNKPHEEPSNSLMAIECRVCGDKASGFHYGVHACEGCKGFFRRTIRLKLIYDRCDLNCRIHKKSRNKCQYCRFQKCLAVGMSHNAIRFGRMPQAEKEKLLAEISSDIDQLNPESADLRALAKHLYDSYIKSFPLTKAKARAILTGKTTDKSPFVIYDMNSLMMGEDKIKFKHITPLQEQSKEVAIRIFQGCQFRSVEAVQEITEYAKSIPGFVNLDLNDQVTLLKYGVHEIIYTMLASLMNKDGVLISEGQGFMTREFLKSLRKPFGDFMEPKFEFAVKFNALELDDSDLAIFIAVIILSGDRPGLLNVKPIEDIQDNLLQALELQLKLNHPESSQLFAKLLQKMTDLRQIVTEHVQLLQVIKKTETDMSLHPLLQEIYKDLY
Experimental: OT_PPARg_PPARgSRC1_1440 is a cell-based assay that uses HEK293T, a human kidney cell line, with measurements taken at 24 hours after chemical dosing in a 384-well plate.OT_PPARg_PPARgSRC1_1440 is one of one assay component(s) measured or calculated from the OT_PPARg_PPARgSRC1_1440 assay. It is designed to make measurements of protein fragment complementation, a form of binding reporter, as detected with fluorescence intensity signals by Protein-fragment Complementation technology.Data from the assay component OT_PPARg_PPARgSRC1_1440 was analyzed into 1 assay endpoint. This assay endpoint, OT_PPARg_PPARgSRC1_1440, was analyzed in the positive analysis fitting direction relative to DMSO as the negative control and baseline of activity. Using a type of binding reporter, measures of receptor for gain-of-signal activity can be used to understand the binding at the pathway-level as they relate to the gene PPARG. Furthermore, this assay endpoint can be referred to as a primary readout, because the performed assay has only produced 1 assay endpoint. To generalize the intended target to other relatable targets, this assay endpoint is annotated to the nuclear receptor intended target family, where the subfamily is non-steroidal.
The OT PPARg/SRC-1 assay assessed receptor-chemical interactions using a rapidly maturing, intensely fluorescent mutant of YFP known as Venus, rationally dissected into two separate fragments. The fragments were obtained as follows: first, fragments coding for YFP1 and YFP2 (corresponding to amino acid residues 1-158 and 159-239 of the full length YFP, respectively) were generated by oligonucleotide synthesis (Blue Heron Biotechnology), and then PCR mutagenesis was used to generate the mutant fragments IFP1 and IFP2. Fusion constructs were transfected into HEK293T cells with a (Gly4Ser)2 linker between the PPARg/SRC-1 and YFP fragment genes to facilitate complementation when interacting proteins bring fragments into close proximity. The construct is transiently transfected in HEK293T cells 48 hours prior to treatment with test compounds. Cells are seeded into optical quality 384-well poly-D-lysine coated plates in MEM alpha medium (Invitrogen) supplemented with 10 percent FBS (Gemini Bio-Products) 1 percent penicillin and 1 percent streptomycin, and grown in 37C incubator equilibrated to 5 percent CO2. Cells are allowed to adhere for 24 hours prior to treatment with compounds of interest or controls for 24 hours. Cells are fixed in 4 percent formaldehyde and stained with Draq5 (BioStatus) to identify cells and subcellular compartment boundaries prior to signal detection. 8 Images per well were acquired on an Evotec Opera at 2 wavelengths (488 and 635nm), and the ratio of fluorescence in the nucleus relative to fluorescence in the cytoplasm (N/C Ratio) in the 488nm channel was calculated for a minimum of 350 cells per image.

Compound | outcome | AC50
CC(C)(OO)c1ccccc1 | inactive | 
O=S(=O)(c1ccc(Cl)cc1)c1ccc(Cl)cc1 | inactive | 
CC(C#N)CCC#N (stereo not given) | inactive | 
[O-][Cl+2]([O-])O | inactive | 
CCCCOCCOC(C)=O | inactive | 
COP(=O)(OC)O/C(=C\Cl)c1cc(Cl)c(Cl)cc1Cl | inactive | 
O=C(NCO)NCO | inactive | 
C=C(C)C(=O)[O][Sn]([CH2]CCC)([CH2]CCC)[CH2]CCC | inactive | 0.0287 µM (active)
CCC(=O)C(CC(C)N(C)C)(c1ccccc1)c1ccccc1 (stereo not given) | inactive | 
ClC1(Cl)C2(Cl)C3(Cl)C4(Cl)C(Cl)(Cl)C5(Cl)C3(Cl)C1(Cl)C5(Cl)C24Cl (stereo not given) | inactive | 
C=CC(=O)OCCCCCC(C)C | inactive | 
Cl/C=C\C[N+]12CN3CN(CN(C3)C1)C2 | inactive | 
O=C(O)C(F)(F)C(F)(F)C(F)(F)C(F)(F)C(F)(F)C(F)(F)C(F)(F)C(F)(F)C(F)(F)C(F)(F)F | inactive | 
OCc1ccco1 | inactive | 
CC(C)C1CCC(Cc2ccc(Cl)cc2)C1(O)Cn1cncn1 (stereo not given) | inactive | 
COc1ccc(C=O)cc1OC | inactive | 
CC(=O)C=C(C)C | inactive | 
COc1ccc(C=O)cc1 | inactive | 
COc1cc(OC)nc(NC(=O)NS(=O)(=O)c2ncccc2C(=O)N(C)C)n1 | inactive | 
CC12CC1(C)C(=O)N(c1cc(Cl)cc(Cl)c1)C2=O (stereo not given) | inactive | 

Compound | outcome | AC50
Cc1ccc(N)cc1Cl | inactive | 
N#CN=C(N)N | inactive | 
Oc1ccc(-c2ccccc2)cc1 | inactive | 
O=C1C2(Cl)C3(Cl)C4(Cl)C(Cl)(Cl)C5(Cl)C3(Cl)C1(Cl)C5(Cl)C24Cl (stereo not given) | inactive | 
Oc1cccc2cccnc12 | inactive | 
CCC[CH2][Sn]([Cl])([Cl])[Cl] | inactive | 
CCOP(=S)(OCC)SCSP(=S)(OCC)OCC | inactive | 
CC(C)(C)c1cc(O)ccc1O | inactive | 
CC(C)(c1ccc(OCC2CO2)cc1)c1ccc(OCC2CO2)cc1 (stereo not given) | inactive | 
CCC(C)(C)c1ccc(O)c(C(C)(C)CC)c1 | inactive | 
c1cc[c]([Hg][c]2ccccc2)cc1 |  | 50 µM (active)
Fc1ccc(C2(Cn3cncn3)OC2c2ccccc2Cl)cc1 (stereo not given) | inactive | 
O=C(O)C(Cl)(Cl)Cl | inactive | 
COc1cc(-c2ccc(N)c(OC)c2)ccc1N | inactive | 
BrCCBr | inactive | 
C[C@]12CCC(=O)C[C@@H]1CC[C@@H]1[C@@H]2CC[C@]2(C)[C@@H](O)CC[C@@H]12 | inactive | 
CC1(C)CCC(Cc2ccc(Cl)cc2)C1(O)Cn1cncn1 (stereo not given) | inactive | 
CNC | inactive | 
CN(C)N=O | inactive | 
